SENP6 inh: SENP6 protease inhibitors, primary screen, biochemical, luminescence, uHTS; Recombinant SENP6 catalytic domain, aminoluciferin luminescence; inhibition, % at 10 µM; 330,000 compounds, 1.8% hits; AID 2599, 2010;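 active means inhibition above about 50% at the single tested dose, limit read from the data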
Target sequence (Q9GZR1 628-1112 limits assumed): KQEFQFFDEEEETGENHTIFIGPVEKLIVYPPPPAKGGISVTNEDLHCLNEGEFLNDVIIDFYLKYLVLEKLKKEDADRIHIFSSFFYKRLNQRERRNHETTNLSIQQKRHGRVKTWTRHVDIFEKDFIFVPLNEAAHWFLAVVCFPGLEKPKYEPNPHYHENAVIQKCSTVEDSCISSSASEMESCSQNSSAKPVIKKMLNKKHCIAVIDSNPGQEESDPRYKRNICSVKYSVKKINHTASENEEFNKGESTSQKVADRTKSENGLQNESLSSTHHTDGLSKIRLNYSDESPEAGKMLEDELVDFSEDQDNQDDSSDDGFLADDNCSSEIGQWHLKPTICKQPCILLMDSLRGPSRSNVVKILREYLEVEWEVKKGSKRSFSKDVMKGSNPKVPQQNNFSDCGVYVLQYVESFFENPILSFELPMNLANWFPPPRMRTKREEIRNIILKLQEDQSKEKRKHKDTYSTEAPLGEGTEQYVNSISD
HSP90 refold inh: HSP90 inhibitors, primary screen, cell lysate, luminescence | Rabbit reticulocyte lysate, luciferase refolding luminescence, 3 h | Heat shock protein HSP 90 (rabbit reticulocyte lysate; luciferase refolding) | 290,000 compounds, 0.91% hits | inhibition, % at 5.6 µM | AID 1789, 2009;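 active means inhibition above the screen-wide mean plus 3 SD, computed separately per campaign, cut at about 16% in these data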;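 further: inhibitors lower the luminescence because luciferase stays unfolded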
SENP7 block: SENP7 protease inhibitors, primary screen, biochemical, luminescence, uHTS; recombinant SENP7, Z-RLRGG-aminoluciferin luminescence, 40 min; inhibition, % at 5 µM; 330,000 compounds, 1.5% hits; AID 434973, 2010;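 active means inhibition above about 50% at the single test dose, limit read from the data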
SENP8 block-1: human SENP8 protease inhibitors, primary screen, biochemical, fluorescence, Nedd8 protein substrate, uHTS | Sentrin-specific protease 8 (Homo sapiens), Q96LD8 | recombinant SENP8 | inhibition, % at 20 µM | 360,000 compounds, 0.64% hits | AID 602440, 2012; in the data active means inhibition mostly above about 40%, no sharp cut-off; inactive means mostly below about 27%
Target sequence (Q96LD8 whole entry, looked up): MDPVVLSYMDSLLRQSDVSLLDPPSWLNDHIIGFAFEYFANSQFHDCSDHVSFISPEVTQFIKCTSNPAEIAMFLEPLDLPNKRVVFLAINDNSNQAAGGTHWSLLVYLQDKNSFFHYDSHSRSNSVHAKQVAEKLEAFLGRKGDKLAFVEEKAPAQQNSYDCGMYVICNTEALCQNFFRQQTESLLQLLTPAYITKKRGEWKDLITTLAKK
SENP8 block-2: SENP8 protease inhibitors, primary screen, biochemical, luminescence | Sentrin-specific protease 8 (Homo sapiens), Q96LD8 | purified SENP8, Z-RLRGG-aminoluciferin cleavage | inhibition, % at 10 µM | 330,000 compounds, 1.2% hits; in the data active means inhibition above about 50%
Of the large screens only hits and unclear results are named; the others gave an inactive call. In the library only some 2.8% were active in any assay of this set; here they are far more common.

Cn1cc(/C=C2\SC(=O)N(c3ccc(O)cc3)C2=O)c2ccccc21	SENP6 inh 63.7
COc1cc(-n2nc(C)c3c2OC(N)=C(C#N)C3c2ccccc2)c(Cl)c(Br)c1O (stereo unspecified)	HSP90 refold inh 17
O=C1C(Cl)=C(NCCCN2CCOCC2)C(=O)c2ccccc21	SENP8 block-1 64 (no result: SENP6 inh, HSP90 refold inh, SENP7 block, SENP8 block-2)
CCCCCCOc1ccc(C(=O)O)cc1	none
COC(=O)c1sccc1NC(=O)Nc1ccc(OC)cc1OC	none
CCN(CC)c1ccc(/C=C(\C#N)C(=O)c2ccc(Br)cc2)cc1	SENP8 block-1 50.2 (no result: SENP6 inh, SENP7 block, SENP8 block-2)
Cc1cc(C)cc(C(=O)Nc2ccc(N3CCCC3)cc2)c1	SENP6 inh 74, SENP7 block 56, SENP8 block-2 66
Cc1ccnc(NC(=O)c2cc3c(=O)oc4ccc(C)cc4c3s2)c1	none
COC1=C(Br)C(=O)c2nc(C)ccc2C1=O	SENP8 block-1 86.0 (no result: SENP6 inh, HSP90 refold inh, SENP7 block, SENP8 block-2)
O=c1c(N=Nc2ccc(O)cc2)c(-c2ccccc2)[nH]n1-c1ccc([N+](=O)[O-])cc1	SENP8 block-1 56.3
CCn1c(=O)c(C(=O)NCc2ccccc2OC)c(O)c2ccccc21	none
O=C(O)CSc1nnc(NC(=O)CN2CCOCC2)s1	none
Cc1nn(-c2ccccc2)c2c1C(c1ccncc1)C(C#N)=C(N)O2 (stereo unspecified)	none
CCN1CCN(c2cc(C)c3cc(NC(=S)N4CCCC(C)C4)ccc3n2)CC1 (stereo unspecified)	HSP90 refold inh 31
O=C(CCc1ccc(S(=O)(=O)N2CCOCC2)cc1)Oc1ccccc1	none
COc1ccc(S(=O)(=O)N2CCCCC2)cc1NC(=O)CCC(=O)N1CCC(c2ccccc2)=N1	none (no result: SENP6 inh, HSP90 refold inh, SENP7 block, SENP8 block-2)
CCCc1cc(N2CCOCC2)n2ncc(-c3ccccc3)c2n1	HSP90 refold inh 16.6
O=C1C(Cl)=C(NCCCO)C(=O)c2ccccc21	SENP8 block-1 83
Cc1ccc2c(c1)-n1c(nc3ccc(Cl)cc3c1=O)C(CC(C)C)NC2=O (stereo unspecified)	none (no result: HSP90 refold inh, SENP8 block-1)
Cc1ccc(NC(=O)CS(=O)c2ccccc2N)c(C)c1 (stereo unspecified)	none
NC(=O)c1cc(N2C(=O)C=CC2=O)ccc1Cl	none
O=C(CCN1C(=O)/C(=C\C=C\c2ccccc2)SC1=S)Nc1cccc(C(=O)O)c1	SENP6 inh 53, SENP8 block-2 55
CCCCC(=O)NC(c1ccc(N(CC)CC)cc1)c1ccc2cccnc2c1O (stereo unspecified)	none
CCC(COC(=O)c1ccccc1)Oc1cc(NCc2ccccc2)c2ncn(C(C)C)c2c1 (stereo unspecified)	SENP8 block-1 44 (no result: HSP90 refold inh)
CCOC(=O)C1(CCCc2ccccc2)CCN(C(=O)CCOC)CC1	SENP6 inh 87
CCn1c(N)c(C(=O)NCc2ccco2)sc1=S	none
COc1cc(/C=C/C(=O)O)cc(S(=O)(=O)Nc2ccc3nc(C)sc3c2)c1OC	HSP90 refold inh 16.9
COc1ccc(OC)c2c1C(=O)c1ccccc1C2=O	none (no result: SENP8 block-1)
Cc1cccc(C)c1NC(=O)Cn1c(=O)n(CCCC(=O)NC2CCN(Cc3ccccc3)CC2)c(=O)c2ccccc21	none
CCOc1ccc(C(=O)C(C)OC(=O)Cn2cnc3c2c(=O)n(C)c(=O)n3C)cc1 (stereo unspecified)	none (no result: HSP90 refold inh)
OC[C@H]1O[C@@H](c2nc(-c3ccccc3Br)no2)[C@H](O)[C@@H](O)[C@H]1O	none (no result: SENP6 inh, HSP90 refold inh, SENP7 block, SENP8 block-2)
O=C(NCc1cccnc1)c1c[nH]c2cc3c(cc2c1=O)OCCO3	HSP90 refold inh 16
CC(C)Oc1ccc(C(=O)Nc2nnc(SCC(=O)N3CCOCC3)s2)cc1	HSP90 refold inh 16
Cc1nn(-c2nc3ccccc3[nH]2)c(=O)c2ccccc12	HSP90 refold inh 99 (no result: SENP6 inh, SENP7 block, SENP8 block-2)
Cc1ccc(C(=O)Nc2ncc([N+](=O)[O-])s2)cc1	HSP90 refold inh 80 (no result: SENP6 inh, SENP7 block, SENP8 block-2)
O=C(c1ccc(=O)oc1)N1CCOCC1	none
O=C(CSc1ncc(-c2ccccc2)n1C1CCCC1)N1CCc2ccccc21	none
Cc1cc(O)c(/C=N/Nc2ccc(Cl)cc2)c(=O)o1	SENP6 inh 85, SENP7 block 56, SENP8 block-2 80
O=C(/C=C/c1c(F)cccc1Cl)Nc1ncccn1	none
CC(=O)n1c2ccccc2c2nc3ccccc3nc21	none
O=C(/C=C/c1ccco1)NC(=S)Nc1cc(-c2nc3ccccc3s2)ccc1Cl	none (no result: SENP6 inh, SENP7 block, SENP8 block-2)
O=C(Cc1csc(N2CCOCC2)n1)N/N=C/c1ccc(O)c(O)c1O	SENP8 block-1 59.4 (no result: SENP6 inh, SENP7 block, SENP8 block-2)
CCOc1cc(CNc2ccc(Br)cc2)cc(Br)c1OCC(=O)NC(C)(C)C	none
O=C1NN(c2ccccc2)C(=O)/C1=C\c1cccc(OC(=O)c2cccs2)c1	SENP8 block-1 43.6
CC(=O)OCCNc1cc(N2CCN(C)CC2)c2noc3c2c1C(=O)c1ccccc1-3	SENP8 block-1 47 (no result: SENP6 inh, SENP7 block, SENP8 block-2)
Cc1nc(NC(=O)/C=C/c2ccc(Cl)cc2Cl)sc1C(=O)N(C)C	none
O=C(Nc1sc2c(c1C(=O)NCC1CCCO1)CCCC2)c1cccs1 (stereo unspecified)	none
O=C(NCc1ccco1)/C(=C\c1ccco1)NC(=O)c1cccs1	none
Cc1ccc(NS(=O)(=O)c2csc(C(N)=O)c2)c(C)c1	none
Cc1ccc(C)c(NC(=O)Nc2ccc3c(c2)OCO3)c1	none
O=C1C=C(Nc2cccc3cccnc23)c2ccccc2C1=O	SENP8 block-1 43
O=C(NCCO)c1ccc2nc(-c3ccco3)c(-c3ccco3)nc2c1	SENP6 inh 56
Cc1ccc(S(=O)(=O)N(C)C)cc1NC(=O)C(C)OC(=O)c1ccc2c(=O)n3c(nc2c1)CCC3 (stereo unspecified)	none (no result: SENP6 inh, HSP90 refold inh, SENP7 block, SENP8 block-2)
COc1cc([N+](=O)[O-])cc(/C=N/NC(=O)C(C)Nc2ccccc2C)c1O (stereo unspecified)	SENP8 block-1 41.1
Cc1cc(C(=O)CN2C(=O)c3ccccc3S2(=O)=O)c(C)n1-c1ccccc1	HSP90 refold inh 16.4
Cc1ccc(/C=N/NC(=O)c2ccco2)cc1	none
COc1ccc(C(=O)Nc2ccnn2C2CCN(Cc3cn(C)nc3C)CC2)cc1	none
COc1ccccc1NC(=O)CSc1nc(N)c(-c2ccccc2)c(=O)[nH]1	none
CSc1cccc(NC(=O)/C=C/c2ccco2)c1	none
Cc1nn(-c2ccccc2)c2c1C(c1c(C)[nH]c(C#N)c1C)C(C#N)=C(N)O2 (stereo unspecified)	HSP90 refold inh 36
O=C(NN1CCOCC1)c1cc(S(=O)(=O)Nc2cccc(C(F)(F)F)c2)ccc1Cl	none
CCc1ccc(C(=O)COC(=O)c2ccccc2OC)cc1	SENP6 inh 89, SENP7 block 91, SENP8 block-2 82
Cc1ccc(S(=O)(=O)N(C)c2ccc(C(=O)NCCc3ccccc3)cc2)cc1	none
O=C(O/N=C/c1ccc2c(c1)OCO2)c1ccccc1Cl	SENP6 inh 85.8, SENP7 block 79.9, SENP8 block-2 84.2 (no result: SENP8 block-1)
CCOC(=O)c1cccc(-c2ccc(C=O)o2)c1	none
CCCCC(=O)NC(c1ccc(N(C)C)cc1)c1ccc2cccnc2c1O (stereo unspecified)	HSP90 refold inh 19
COc1ccc(-c2nc(-c3ccncc3)no2)cc1	HSP90 refold inh 21.2 (no result: SENP6 inh, SENP7 block, SENP8 block-2)
Cc1ccc(NC(=O)COC(=O)c2cc(Cl)ccc2[N+](=O)[O-])c(C)c1	none
COCC(=O)OC1CCn2c1nc1c2C(=O)C(C)=C(NC(C)=O)C1=O (stereo unspecified)	SENP8 block-1 96.2 (no result: SENP6 inh, HSP90 refold inh, SENP7 block, SENP8 block-2)
Cc1nc(SCC(=O)O)n[nH]1	none

Screening results from PubChem BioAssay.
